Reference: PubChem BioAssay (Tox21)
Inconclusive results are not listed. Calls of active or inactive are those of the source. Unless noted, calls follow the shape of the dose curve; as a rule, active = well fitted curve in the direction sought with a large enough effect in the repeat runs; inconclusive = weak or mixed curves; inactive = no such curve, though single readings can be large; an effect the other way counts as inactive or inconclusive.

What was measured:
[1] = qHTS assay for small molecule agonists of the p53 signaling pathway (AID 651631; calls by dose curve; also: nearly all actives have a fitted effect of over 15% in size)
How it was run: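 Agonist mode screen using a stably integrated beta-lactamase gene under p53 response elements in HCT-116 cells. Compound exposure lasts 16 h at 37 °C; fluorescence intensity is measured following 2 h FRET substrate loading.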

[2] = qHTS assay for small molecules that induce genotoxicity in human embryonic kidney cells expressing luciferase-tagged ATAD5 (AID 651632); also: nearly all actives have a fitted effect of over 15% in size
How it was run: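 Genotoxicity read-out via ATAD5-luciferase: HEK293T cells, 16 hr compound incubation at 37C, Amplite detection.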

[3] = qHTS assay for small molecule agonists of the p53 signaling pathway - cell viability (AID 651633; calls by dose curve;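 also: p53RE-bla HCT reporter cells with a stable beta-lactamase p53 reporter; series mostly up to about 83 µM; nearly all actives have a fitted effect of over 30% in size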)
How it was run: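 Viability counter-read: CellTiter-Glo luminescence (30 min, room temperature) in the same p53RE-bla plates. These plates had been exposed to compounds for 16 h at 37 C.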

[4] = qHTS assay for small molecules that induce genotoxicity in human embryonic kidney cells expressing luciferase-tagged ATAD5 - cell viability (AID 651634; calls by dose curve; also: nearly all actives have a fitted effect of over 25% in size)
How it was run: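 Live-cell protease activity (CellTiter-Fluor, fluorescence) indicates viability. HEK293T cells with luciferase-tagged ATAD5; 15.5 hr compound treatment at 37C.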

[5] = qHTS assay for small molecule disruptors of the mitochondrial membrane potential - cell viability (AID 720634; calls by dose curve;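 also: human HepG2 liver cancer cells; series mostly up to about 83 µM; nearly all actives have a fitted effect of over 20% in size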)
How it was run: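 Human hepatoma HepG2 cells were treated for 1 hr with test chemicals, then given m-MPI dye and CellTiter-Glo. Cell viability reflects luminescence proportional to cellular ATP.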

[6] = qHTS assay to test for compound auto fluorescence at 590 nm (red) in HepG2 cells (AID 720674)
How it was run: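 We screened compounds on adherent HepG2 cells, incubating them for an hour at 37 C in 5% CO2 before reading emission at 590 nm under 540 nm excitation; values reflect equivalence to Rose Bengal sodium fluorescence.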

[7] = qHTS assay to test for compound auto fluorescence at 535 nm (green) in HepG2 cells (AID 720675)
[8] = qHTS assay to test for compound auto fluorescence at 460 nm (blue) in HEK293 cells (AID 720678)
How it was run: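 Measured: blue fluorescence (Ex 405/Em 460 nm) of compound-treated HEK293 cells, incubated overnight at 37C with 5% CO2 and scaled to triamterene equivalents.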

[9] = qHTS assay to test for compound auto fluorescence at 590 nm (red) in HEK293 cells (AID 720679)
How it was run: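 Using HEK293 cells at 2,000 per well, the screen added 23 nL of each compound after cell attachment and incubated overnight (37C, 5% CO2). The plate reader then captured red-label fluorescence, Ex/Em 540/590nm.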

[10] = qHTS assay for small molecule disruptors of the mitochondrial membrane potential (AID 720635)
How it was run: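 Mitochondrial membrane potential tracked with Mito-MPS dye, red aggregates (ex 540/em 590 nm) against green monomers (ex 490/em 535 nm). Compound treatment 1 hr at 37C, dye 30 min in HepG2.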

Measured: Potency

COC(=O)NN
not listed: [10]
inactive: all other assays above

Cc1cc(O)cc2c1O[C@](C)(CCC[C@H](C)CCC[C@H](C)CCCC(C)C)CC2
not listed: [9]
inactive: all other assays above

CCCCOCCOCCOCCCC
inactive: all assays above

CCCN1CCCC[C@H]1C(=O)Nc1c(C)cccc1C
not listed: [10]
inactive: all other assays above

CC(C[N+](C)(C)C)OC(N)=O (stereo unspecified)
inactive: all assays above

CCOC(=O)c1ccc(C)cc1
not listed: [9]
inactive: all other assays above

NS(=O)(=O)c1ccc(C(=O)O)cc1
inactive: all assays above

O=C(O)COc1nn(Cc2ccccc2)c2ccccc12
inactive: all assays above

Nc1ccc(S(=O)(=O)Nc2ccnn2-c2ccccc2)cc1
not listed: [10]
inactive: all other assays above

C[C@H]1C[C@@H](O)CC(C)(C)C1
inactive: all assays above

CC(C)CNCC(C)C
inactive: all assays above

O=C(CCCN1CCN(c2ccccn2)CC1)c1ccc(F)cc1
inactive: all assays above

C1OCOCO1
not listed: [9]
inactive: all other assays above

C[C@@H]1CCN(C(=O)[C@H](CCCN=C(N)N)NS(=O)(=O)c2cccc3c2NC[C@H](C)C3)[C@@H](C(=O)O)C1
not listed: [9] | [10]
inactive: all other assays above

O=C(O)c1ccccc1OP(=O)(O)O
not listed: [9]
inactive: all other assays above

CC1=CC(C)C(C=O)CC1 (stereo unspecified)
inactive: all assays above

CC(=O)Nc1c(I)cc(I)c(C(=O)O)c1I
inactive: all assays above

CC(=O)c1ccccc1O
not listed: [10]
inactive: all other assays above

N[C@H](C(=O)O)c1ccc(O)cc1
inactive: all assays above

CCN1CCC[C@H]1CNC(=O)c1c(O)c(Cl)cc(Cl)c1OC
not listed: [9] | [10]
inactive: all other assays above

CCOC(=O)CCC(C)=O
not listed: [10]
inactive: all other assays above

O=C1OC(=O)C2CCCCC12 (stereo unspecified)
inactive: all assays above

C[N+](C)(C)CC(O)CC(=O)[O-] (stereo unspecified)
inactive: all assays above

O=C(O)CCCl
inactive: all assays above

CCCCCCCCS(=O)(=O)Cl
inactive: all assays above

CCCCCCCCCCCC
inactive: all assays above

Cn1cc(S(C)=O)c(=O)c2ccc(F)cc21 (stereo unspecified)
not listed: [9]
inactive: all other assays above

c1ccc(CC2=NCCN2)cc1
inactive: all assays above

CCCCC(CC)COC(=O)c1ccccc1O (stereo unspecified)
not listed: [10]
inactive: all other assays above

CC(=O)OCC(=O)[C@@]1(O)CCC2C3CCC4=CC(=O)CC[C@]4(C)C3[C@@H](O)C[C@@]21C (stereo partly specified)
inactive: all assays above

NS(=O)(=O)c1ccccc1Cl
not listed: [9]
inactive: all other assays above

CC(C)CCCC(C)N (stereo unspecified)
inactive: all assays above

C=CCOCC(CC)(CO)COCC=C
not listed: [9]
inactive: all other assays above

C=CCS(=O)(=O)O
inactive: all assays above

CC(C)NCC(O)c1ccc(NS(C)(=O)=O)cc1 (stereo unspecified)
not listed: [9]
inactive: all other assays above

CCCCCSCCCCC
inactive: all assays above

NC(=O)Nc1ccccc1
not listed: [9]
inactive: all other assays above

O=c1cc(CO)occ1O
inactive: all assays above

CCOC(C)(C)C
not listed: [9] | [10]
inactive: all other assays above

N#Cc1ccc(C2CCCc3cncn32)cc1 (stereo unspecified)
not listed: [10]
inactive: all other assays above

ClC(Cl)(Br)Br
not listed: [10]
inactive: all other assays above

COC(C)(C)CCCC(C)CC=O (stereo unspecified)
not listed: [4] | [10]
inactive: all other assays above

Cn1c(N)c(N=O)c(=O)n(C)c1=O
not listed: [5]
inactive: all other assays above

C/C=C(\C)C#N
not listed: [10]
inactive: all other assays above

NC(=O)c1ccc(N)cc1
not listed: [4] | [10]
inactive: all other assays above

Cc1cccc(C)c1NC(=O)C(C)N (stereo unspecified)
not listed: [5]
inactive: all other assays above

CC1(C)C(O)C(C)(C)C1O (stereo unspecified)
not listed: [10]
inactive: all other assays above

C=COCC1CCC(CO)CC1 (stereo unspecified)
not listed: [5]
inactive: all other assays above

CCn1nc(C(=O)O)c(=O)c2cc3c(cc21)OCO3
not listed: [4] | [9] | [10]
inactive: all other assays above

CN1CCCC1
not listed: [10]
inactive: all other assays above

CN1CC(=O)NC1=N
not listed: [5]
inactive: all other assays above

NC(=O)COCCN1CCN(C(c2ccccc2)c2ccc(Cl)cc2)CC1 (stereo unspecified)
not listed: [4] | [10]
inactive: all other assays above
